Records with an inconclusive call do not appear. Unmarked numbers belong to inactive results. Calls follow the shape of the dose curve; as a rule, active = well fitted inhibition curve with a large enough effect; inconclusive = small, poorly fitted or top-dose-only effect; inactive = no such curve, though single readings can be large or run the other way.
Target: Rap guanine nucleotide exchange factor 3 (Homo sapiens) (UniProt O95398)
Assay: Counterscreen qHTS for antagonist of cAMP-regulated guanine nucleotide exchange factor 3 (EPAC1) (AID 1645888); also: % of control where 0% means no effect
Conditions: Rap1B-BODIPY-GDP nucleotide exchange, fluorescence; series mostly up to 154 µM; activity change, negative = inhibition: at the top concentration
Source text: Assay Provider (PI): Xiaodong Cheng Ph.D. The University of Texas Medical Branch, […], TX MLPCN Grant: NS066510 In multi-cellular eukaryotic organisms, the effects of cAMP are transduced by two ubiquitously-expressed intracellular cAMP receptors, the classic protein kinase A/cAMP-dependent protein kinase (PKA/cAPK) and the more recently discovered exchange protein directly activated by cAMP/cAMP-regulated guanine nucleotide exchange factor (EPAC/cAMP-GEF). Both PKA and EPAC are ubiquitously expressed in all tissues, and an increase in intracellular cAMP levels will lead to the activation of both PKA and EPAC. Therefore, careful dissections of the individual role and relative contribution of EPAC and PKA within the overall cAMP signaling in various model systems are critical for further elucidating the mechanism of cAMP signaling. To date no EPAC-specific antagonists and agonist, as well as isoform-specific agonists have been reported, and developing EPAC-specific pharmacological probes to determine the physiological functions that EPAC play in the overall cAMP-mediated signaling remains a major challenge within the research field. Furthermore, identified regulators of EPAC may lead to new mechanism-based therapeutic strategies specifically targeting the EPAC / cAMP-signaling components as EPAC has been implicated to play important roles in major human pathological conditions such as diabetes, heart disease, and cancer. This qHTS will be used to screen the Molecular Libraries Small Molecule Repository (MLSMR) as a concentration-titration series using the NCGC unique quantitative screening (qHTS) platform to find activators for EPAC1. In addition, this assay will also be used as a counterscreen for the EPAC2 qHTS. This fluorescent based assay is developed and validated for EPAC1 that measures exchange using EPAC effector Rap1 complex with BODIPY-GDP, a GDP analog with a tethered fluorophores. Activators are identified by monitoring the change in fluorescence signal as the exchanged free BODIPY-GDP has a reduced fluorescence compared to Rap1-bound BODIPY-GDP. Increase in signal (activation) is the desired outcome for the EPAC1 agonist while no activity in this assay is desired for the EPAC2 agonist counterscreen. Reference: [1] de Rooij, J., Zwartkruis, F. J., Verheijen, M. H., Cool, R. H., Nijman, S. M., Wittinghofer, A., and Bos, J.L. (1998) Nature 396, 474-477. Kawasaki, H., Springett, G. M., Mochizuki, N., Toki, S., Nakaya, M., Matsuda, M., Housman, D. E., and Graybiel, A. M. (1998) Science 282, 2275-2279.
EPAC1 Counterscreen PROTOCOL TABLE SEQUENCE No. (e.g., 1, 2, 3, etc.); […] (e.g., Cells, Incubation, Reagent, etc.); VALUE and DESCRIPTION. 1. Reagent. 3 uL. [1x] 250 nM Rap1B-BODIPY-GDP, and 50 uM GDP. 2a. Compound. 23 nL. Control 6,572 uM cAMP (working concentration). 2b, 2c. Compound. 23 nL. Control activator and inhibitor; 234 - 30,000 uM cAMP and 16.4 - 10,000 uM. 2d. Compound. 46 nL. MLSMR follow-up library; 0.64 - 10,000 uM. 3. Time. 15 sec, 1000rpm. Centrifuge. 4. Time. 5 min. Incubation at room temperature. 5. Detector. Fluorescence. (Read 1), Ex/Em = 480 nm / 540 nm. 6. Time. 30 min. Incubation at room temperature. 7. Detector. Fluorescence. (Read 2), Ex/Em = 480 nm/ 540 nm. 8. Reagent. 1uL. Dispense either [4x] 10 uM cAMP or buffer. 9. Time. 15 sec, 1000 rpm. Centrifuge. 10. Time. 5 min. Incubation at room temperature. 11. Detector. Fluorescence. (Read 3), Ex/Em = 480 nm / 540 nm. 12. Time. 30 min. Incubation at room temperature. 13. Detector. Fluorescence. (Read 4), Ex/Em = 480 nm / 540 nm. NOTES (numbers refer to Sequence numbers above; values are from representative experiments) 1. Medium-binding black solid-bottom Greiner plates (789176-F). Dispense 3 uL of [1x] 250 nM Rap1B-BODIPY-GDP, and 50 uM GDP into columns 1 to 48. 2a. Control compound cAMP (6,572 uM, column 3, rows 1 to 32) single pin-transferred for a [final] of 50 uM. 2b. […]

Rap guanine nucleotide exchange factor 3 (Homo sapiens), sequence (O95398 whole entry, looked up): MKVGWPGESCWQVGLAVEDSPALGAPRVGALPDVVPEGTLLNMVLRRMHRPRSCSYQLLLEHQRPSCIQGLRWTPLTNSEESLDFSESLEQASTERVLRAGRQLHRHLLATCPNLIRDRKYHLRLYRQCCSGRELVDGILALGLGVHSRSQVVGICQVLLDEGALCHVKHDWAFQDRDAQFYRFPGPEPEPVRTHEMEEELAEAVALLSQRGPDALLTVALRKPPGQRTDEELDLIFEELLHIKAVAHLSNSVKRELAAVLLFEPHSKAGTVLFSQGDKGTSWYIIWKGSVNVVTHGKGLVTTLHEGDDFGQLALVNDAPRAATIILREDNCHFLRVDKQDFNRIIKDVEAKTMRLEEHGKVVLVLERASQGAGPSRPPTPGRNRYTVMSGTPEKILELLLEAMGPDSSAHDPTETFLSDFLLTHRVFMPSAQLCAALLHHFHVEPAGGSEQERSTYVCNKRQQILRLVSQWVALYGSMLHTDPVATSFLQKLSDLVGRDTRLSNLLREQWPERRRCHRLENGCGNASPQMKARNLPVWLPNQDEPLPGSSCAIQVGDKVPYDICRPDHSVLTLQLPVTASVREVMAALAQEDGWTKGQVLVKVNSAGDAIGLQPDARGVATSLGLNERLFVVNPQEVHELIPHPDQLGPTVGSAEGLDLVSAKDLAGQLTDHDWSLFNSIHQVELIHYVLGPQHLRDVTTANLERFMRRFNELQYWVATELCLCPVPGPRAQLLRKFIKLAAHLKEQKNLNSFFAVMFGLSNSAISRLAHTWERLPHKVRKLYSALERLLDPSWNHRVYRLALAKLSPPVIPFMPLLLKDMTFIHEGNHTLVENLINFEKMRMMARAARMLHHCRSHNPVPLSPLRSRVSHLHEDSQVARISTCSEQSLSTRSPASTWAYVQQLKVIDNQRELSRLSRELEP

SMILES	activity change, negative = inhibition
COc1ccc(-c2nc3n(c(=O)c2C#N)CCS3)cc1	-1.96% [at 30.8 µM]
CCCn1c(N)c(C(=O)CSc2n[nH]c(-c3ccc(C)cc3)n2)c(=O)[nH]c1=O	6.27%
OC1C2CN3CCN(C2)CC1(Cc1ccccc1)C3 (stereo not given)	-12.7% [at 30.8 µM]
CN(Cc1ccccc1)S(=O)(=O)c1ccc(Cl)c(C(=O)NCc2ccncc2)c1	-14.3%
CCCCC(=O)N(c1ccc(C(=O)O)cc1)c1nc(-c2ccc(Cl)cc2)c(CC)s1	-5.84% [at 30.8 µM]
COc1ccc2cc(-c3cn4c(n3)sc3cc(F)ccc34)c(=O)oc2c1	12.8%
COc1ccc(N2CCN(C(=O)CCc3ccccc3OC)CC2)cc1	5.03%
Cc1ccc2nc(N3C(=O)C(O)=C(C(=O)c4ccc(C)o4)C3c3cccc(O)c3)sc2c1 (stereo not given)	5.43%
Cc1cccc(Nc2c([N+](=O)[O-])c(=O)oc3ccccc23)c1	49.9%
Cc1cc(Nc2cccc(C(F)(F)F)c2)nc2ccc(NC(=O)c3ccc(N(C)C)cc3)cc12	20.8%
NC(=O)C1CCN(C(=O)Nc2csc3ccccc23)CC1	18.5%
CC1Cc2nc(SCC(=O)OCc3ccccc3)n(C)c(=O)c2S1 (stereo not given)	9.81% [at 30.8 µM]
Cc1ccccc1OCCC(=O)OCC(=O)N1CCN(S(=O)(=O)c2ccc(Cl)cc2)CC1	-4.15% [at 30.8 µM]
Cc1ccc2c(c1)CCCN2C(=O)c1cc(C)c(C)s1	18.5%
COC(=O)c1c(NC(=O)c2c(OC)cccc2OC)sc2c1CCCC2	7.43%
CC(=O)Nc1ccc(NC(=O)CCC(=O)OCC(=O)c2ccc(C)c([N+](=O)[O-])c2)cc1	-17.8%
O=C(CCCC(=O)Nc1cccnc1)Nc1cccnc1	10.8%
CCN(CC)c1ccc2oc(=O)c(C)nc2c1	212%
CC(C)(C)c1nc(-c2ccccc2)nc2c1OCCC2	-5.2%
CC(OC(=O)CCN1C(=O)C2CC=CCC2C1=O)C(=O)Nc1cccc(C#N)c1 (stereo not given)	-8.99% [at 30.8 µM]

SMILES	activity change, negative = inhibition
CC(C)CNC(=O)c1c(-c2ccccc2)c(-c2ccccc2)nn(C)c1=O	-13.5%
CCOC(=O)c1c(C)[nH]c(CCC(=O)NCc2cccc(OC)c2)c1C	4.38%
COCC(=O)Oc1c(Sc2ccc(C)cc2)c(C)nn1C(C)(C)C	13.6%
O=C(c1ccco1)N(Cc1ccc([N+](=O)[O-])cc1)c1ccc(Br)cc1	10.5% [at 30.8 µM]
CC(C)(C)[C@H](N)C(=O)N[C@H]1CCC2C3CC=C4C[C@@H](O)CC[C@]4(C)C3CC[C@@]21C (stereo not given in full)	-9.07% [at 30.8 µM]
Cc1ccc2nc3sc(C(=O)NCc4ccco4)c(N)c3cc2c1	3.21% [at 30.8 µM]
COc1ccc(-c2cc(C(F)F)n3ncc(C(=O)N4CCc5ccccc54)c3n2)cc1	8.77%
CC(/C=C1\SC(=S)N(C(C(=O)O)C(C)C)C1=O)=C\c1ccccc1 (stereo not given)	-9.01%
CC1CN(C(=O)CCC(=O)NCc2ccccc2)c2ccccc2S1 (stereo not given)	18.8%
COc1ccc(OC)c(-c2nc3c(C#N)c[nH]n3c2NC2CCCCC2)c1	15.9%
CCCCN(C(=O)CSCC(=O)Nc1ccc(C)cc1)c1c(N)n(CCCC)c(=O)[nH]c1=O	-21.2% [at 30.8 µM]
O=C(Nc1ccccn1)c1cccc(S(=O)(=O)N2CCc3ccccc3C2)c1	-2.39%
COc1cc2c(cc1OC)-c1cc(NC3CCCCC3)nc(=O)n1CC2	14.4% [at 30.8 µM]
COC1=CC(=O)c2c(ccc3ncnc(N)c23)C1=O	-7.48%
CC1CC1C(=O)OCC(=O)NNC(=O)COc1ccc(Br)cc1 (stereo not given)	26.9% [at 30.8 µM]
Cc1ccc(C2CC(=O)Oc3cc(C)cc(C)c32)cc1 (stereo not given)	2.79%
CSCCC(NC(=O)c1ccc(Cl)cc1)C(=O)OCC(=O)N1CCCC1=O (stereo not given)	5.02% [at 30.8 µM]
CN(CCc1ccccn1)C(=O)Nc1ccc(F)cc1	1.28%
N#CCC(=O)Nc1sc2c(c1C(N)=O)CCCC2	-6.4% [at 30.8 µM]
Cc1cccc(CC2C(=O)Nc3ccccc32)c1 (stereo not given)	28.7%
